We go through 14 compounds from PubChem BioAssay.

Several values for one entry are separate records, joined by “and”; a condition that tells them apart may be missing. Equal values may be shown once. For some of these results: Results with a measured potency or affinity are listed apart. Where a structure was tested more than once in an assay, its records may differ in their call. Activity calls are given as the source filed them. Unless noted, no rule for the calls is given here.

Test [1] is described as follows: antimalarial activity against Dd2 strain (AID 2302;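 active = growth inhibition above 50% at the single 2 µM test dose, taken to imply half-maximal potency below 2 µM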;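 also: 0% = DMSO untreated growth and 100% = chloroquine plus artemisinin killed control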). The settings on record: P. falciparum Dd2 in RBCs, LDH growth readout, 72 h; at 2 µM; stronger effect = higher value.
The nature of test [2]: HepG2 cytotoxicity, primary screen, cytotoxicity control for P. falciparum antimalarial project, cell-based, ATP luminescence (AID 2303;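 active = inhibition above 50%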;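 also: 0% = DMSO wells and 100% = digitonin-killed cells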). The settings on record: HepG2 viability, 24-48 h, at 10 µM, stronger effect = higher value.
For test [3], the target named is L-lactate dehydrogenase (Plasmodium falciparum (isolate CDC / Honduras)) (UniProt Q27743). The test can be described thus: PfLDH activity inhibition – cell lysate, 3D7 strain, counter-screen for P. falciparum growth inhibition project (AID 2304).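 Also: 0% = vehicle and 100% = reference inhibitor.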 As to conditions: P. falciparum 3D7 crude extract, LDH APAD/NBT absorbance; at 2 µM; stronger effect = higher value. On the technique in general: A counterscreen serves to expose hits that act by an unwanted route or on another target.

Test [4] in a line: inhibition of 3D7 malaria parasite growth – strain 3D7 (AID 2306).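 Also: 0% = DMSO wells and 100% = chloroquine plus artemisinin control wells.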 As to conditions: P. falciparum 3D7 erythrocytic growth, LDH absorbance, 72 h; at 2 µM; stronger effect = higher value.
The target of test [5] is Calcium-dependent protein kinase 1 (Plasmodium falciparum (isolate 3D7)) (UniProt P62344). The test can be described thus: PfCDPK1 kinase inhibitors, biochemical, TCAMS library (AID 1159585; cut-off not given, nearly all actives have IC50 up to about 0.98 µM;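 also: inhibitors leave more ATP so luminescence rises with inhibition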). The settings on record: recombinant PfCDPK1, Kinase-Glo ATP depletion luminescence. In general terms: Kinase-Glo reads ATP consumption through a luciferase reaction.
Test [6] has as its target Plasmodium falciparum protein kinase 6 (PK6, PF3D7_1337100) (UniProt Q8IDW1). The test can be described thus: PfPK6 kinase inhibitors, biochemical, TCAMS library (AID 1159586). The settings on record: recombinant PfPK6, Kinase-Glo ATP depletion luminescence.
The target in test [7] is Protein kinase 7 (PK7), Plasmodium falciparum 3D7 (PF3D7_0213400) (UniProt Q7YTF7). Nature of the test: inhibition of Plasmodium PK7 catalytic activity – biochemical, TCAMS antimalarial set, Kinase-Glo luminescence (AID 1159587). The settings on record: recombinant PfPK7, Kinase-Glo ATP depletion luminescence.
Test [8] concerns the target Calcium-dependent protein kinase 4 (Plasmodium falciparum (isolate 3D7)) (UniProt Q8IBS5). The test can be described thus: PfCDPK4 kinase inhibitors, biochemical, TCAMS library (AID 1159588; cut-off not given, nearly all actives have IC50 up to about 0.91 µM). As to conditions: recombinant PfCDPK4, Kinase-Glo ATP depletion luminescence.

Sequence of L-lactate dehydrogenase (Plasmodium falciparum (isolate CDC / Honduras)) (Q27743 whole entry, looked up): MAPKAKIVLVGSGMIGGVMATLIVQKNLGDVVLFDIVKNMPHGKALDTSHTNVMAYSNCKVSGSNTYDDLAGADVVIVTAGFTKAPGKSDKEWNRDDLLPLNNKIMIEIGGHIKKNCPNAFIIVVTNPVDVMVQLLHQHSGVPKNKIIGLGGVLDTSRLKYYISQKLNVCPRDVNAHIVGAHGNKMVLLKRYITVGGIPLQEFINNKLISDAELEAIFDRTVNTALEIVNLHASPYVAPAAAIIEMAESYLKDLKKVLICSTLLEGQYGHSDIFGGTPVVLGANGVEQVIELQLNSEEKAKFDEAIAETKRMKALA
Sequence of Protein kinase 7 (PK7), Plasmodium falciparum 3D7 (PF3D7_0213400) (Q7YTF7 1-343): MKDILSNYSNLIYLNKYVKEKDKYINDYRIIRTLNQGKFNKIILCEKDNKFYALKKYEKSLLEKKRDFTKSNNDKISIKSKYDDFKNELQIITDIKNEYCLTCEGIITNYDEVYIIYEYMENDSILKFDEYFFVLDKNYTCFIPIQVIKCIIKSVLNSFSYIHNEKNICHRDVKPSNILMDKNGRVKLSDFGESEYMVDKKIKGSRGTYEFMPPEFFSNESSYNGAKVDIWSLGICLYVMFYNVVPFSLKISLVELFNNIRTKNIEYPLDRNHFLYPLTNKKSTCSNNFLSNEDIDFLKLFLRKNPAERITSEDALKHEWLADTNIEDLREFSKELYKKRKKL
Sequence of Plasmodium falciparum protein kinase 6 (PK6, PF3D7_1337100) (Q8IDW1 1-305): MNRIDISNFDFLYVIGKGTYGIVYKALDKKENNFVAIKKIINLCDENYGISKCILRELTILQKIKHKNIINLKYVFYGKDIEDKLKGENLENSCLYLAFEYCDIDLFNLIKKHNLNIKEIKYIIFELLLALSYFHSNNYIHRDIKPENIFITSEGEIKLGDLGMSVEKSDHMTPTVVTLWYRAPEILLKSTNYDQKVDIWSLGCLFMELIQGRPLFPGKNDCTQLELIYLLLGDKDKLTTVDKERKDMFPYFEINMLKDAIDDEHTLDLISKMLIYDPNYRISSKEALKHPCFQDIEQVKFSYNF
Sequence of Calcium-dependent protein kinase 4 (Plasmodium falciparum (isolate 3D7)) (Q8IBS5 whole entry, looked up): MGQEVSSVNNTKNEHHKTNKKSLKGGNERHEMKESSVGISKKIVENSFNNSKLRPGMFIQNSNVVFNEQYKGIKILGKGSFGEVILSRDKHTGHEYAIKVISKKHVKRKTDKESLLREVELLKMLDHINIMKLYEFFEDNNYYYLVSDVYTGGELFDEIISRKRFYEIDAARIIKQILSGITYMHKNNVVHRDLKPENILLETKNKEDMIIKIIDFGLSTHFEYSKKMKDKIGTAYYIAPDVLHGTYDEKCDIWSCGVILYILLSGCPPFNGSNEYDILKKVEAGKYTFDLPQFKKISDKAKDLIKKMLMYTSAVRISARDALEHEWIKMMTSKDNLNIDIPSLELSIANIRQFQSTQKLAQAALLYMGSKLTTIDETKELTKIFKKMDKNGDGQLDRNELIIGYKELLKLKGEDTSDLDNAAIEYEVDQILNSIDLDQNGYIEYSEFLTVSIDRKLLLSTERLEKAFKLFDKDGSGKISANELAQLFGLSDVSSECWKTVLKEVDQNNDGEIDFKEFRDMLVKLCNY
Sequence of Calcium-dependent protein kinase 1 (Plasmodium falciparum (isolate 3D7)) (P62344 whole entry, looked up): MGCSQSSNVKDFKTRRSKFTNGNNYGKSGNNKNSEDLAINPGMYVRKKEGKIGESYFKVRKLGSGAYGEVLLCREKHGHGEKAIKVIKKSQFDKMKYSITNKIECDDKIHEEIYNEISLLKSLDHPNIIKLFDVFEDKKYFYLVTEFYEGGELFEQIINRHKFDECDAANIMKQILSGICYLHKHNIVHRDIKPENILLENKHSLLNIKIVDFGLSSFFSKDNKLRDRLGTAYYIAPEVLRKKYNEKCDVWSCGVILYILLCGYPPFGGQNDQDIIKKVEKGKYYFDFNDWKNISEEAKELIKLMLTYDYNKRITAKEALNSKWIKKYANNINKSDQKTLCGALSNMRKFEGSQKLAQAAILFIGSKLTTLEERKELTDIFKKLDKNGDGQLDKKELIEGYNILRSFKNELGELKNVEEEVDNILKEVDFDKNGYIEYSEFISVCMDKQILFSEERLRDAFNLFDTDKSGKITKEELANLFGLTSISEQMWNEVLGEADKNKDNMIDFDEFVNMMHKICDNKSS

As to `CC[C@H]1CN2CC[C@H]1C[C@H]2[C@H](O)c1ccnc2ccc(O)cc12`, the growth inhibition in test [1] was 2% (inactive); in test [4], 99% (active). For the same compound, the values for the inhibition in test [2] and in test [3] were 11% (inactive) and -3% (inactive), respectively. The result in test [5], in test [6], in test [7] and in test [8] was inactive.
For `COc1cc(C=CC(=O)N2CCC(CN3CCC(c4c[nH]c5ccccc45)CC3)CC2)cc(OC)c1`, the values for the growth inhibition in test [1] and in test [4] were 8% (inactive) and 95% (active), respectively. For the same compound, the inhibition is 19% (inactive) in test [2] and 4% (inactive) in test [3]. Further, the result in test [5], in test [6], in test [7] and in test [8] was inactive.
For the compound `COc1ccc(CN(C2CC2)C(C)C(=O)c2[nH]c(C)c(C(C)=O)c2C)cc1` (configuration not stated), the growth inhibition in test [1] was 64% (active); in test [4] it was 98% (active). In addition, the inhibition in test [2] was 40% (inactive); in test [3] it was -3% (inactive). Also, the outcome in test [5], in test [6], in test [7] and in test [8] was inactive.
In the case of `O=C(Nc1ccc(Cl)c(Cl)c1)N1CCC(CN2CCC(c3c[nH]c4ccccc34)CC2)CC1`, the growth inhibition is 69% (active) in test [1] and 100% (active) in test [4]. Besides, the inhibition in test [2] was 46% (inactive); in test [3], -2% (inactive). Also, the result in test [5], in test [6], in test [7] and in test [8] was inactive.
For `C[C@@H](CC1CCCCC1)NCc1ccccc1O`, the growth inhibition in test [1] is 67% (active); in test [4] it was 98% (active). Also, the inhibition in test [2] is 9% (inactive); in test [3], 3% (inactive). For the same compound, the result in test [5], in test [6], in test [7] and in test [8] was inactive.
On to `CCCCCCc1cc(O)c2c3c(c(=O)oc2c1)CCN(C)C3`, for which the growth inhibition in test [1] is 66% (active); in test [4] it was 99% (active). The inhibition in test [2] is -6% (inactive); in test [3] it was 4% (inactive). The result in test [5], in test [6], in test [7] and in test [8] was inactive.
As for `C=C[C@@H]1CN2CC[C@H]1C[C@H]2[C@H](O)c1cc(-c2ccc(Cl)cc2)nc2ccc(OC)cc12`, the figures for the growth inhibition in test [1] and in test [4] were 98% (active) and 99% (active), respectively. Besides, the results for the inhibition in test [2] and in test [3] were 38% (inactive) and 0% (inactive), respectively. In addition, the result in test [5], in test [6], in test [7] and in test [8] was inactive.
As for `CN1CC=C(c2c[nH]c3ccc(Sc4ccccc4)cc23)CC1`, the growth inhibition in test [1] was 99% (active); in test [4], 98% (active). Also, the inhibition in test [2] is 36% (inactive); in test [3], -2% (inactive). Further, the outcome in test [5], in test [6], in test [7] and in test [8] was inactive.
On to `CS(=O)(=O)Nc1ccc2[nH]cc(C3CCN(CC4CCN(C(=O)/C=C/c5ccc(Cl)c(Cl)c5)CC4)CC3)c2c1`, for which the figures for the growth inhibition in test [1] and in test [4] were 92% (active) and 101% (active), respectively. Besides, the inhibition in test [2] was 27% (inactive); in test [3] it was -5% (inactive). Besides, the outcome in test [5], in test [6], in test [7] and in test [8] was inactive.
In the case of `Cc1[nH]c2cc(F)ccc2c1C1=CCN(CCCCC2(C)C(=O)Nc3ccccc32)CC1` (configuration not stated), the growth inhibition is 90% (active) in test [1] and 93% (active) in test [4]. For the same compound, the inhibition in test [2] is 13% (inactive); in test [3], -8% (inactive). For the same compound, the result in test [5], in test [6], in test [7] and in test [8] was inactive.
For the compound `C=C[C@H]1CN2CC[C@H]1C[C@H]2[C@H](O)c1cc(/C=C/c2ccc(F)cc2)nc2ccc(OC)cc12`, the growth inhibition in test [1] and in test [4] was 99% (active) each time. For the same compound, the inhibition in test [2] was 25% (inactive); in test [3], 4% (inactive). Also, the result in test [5], in test [6], in test [7] and in test [8] was inactive.
For the compound `CC(C)(C)c1cc(/C=C/C(=O)NC2CCC(CN3CCC(c4c[nH]c5ccccc45)CC3)CC2)cc(C(C)(C)C)c1O` (configuration not stated), the growth inhibition in test [1] is 100% (active); in test [4] it was 101% (active) and 102% (active). For the same compound, the inhibition in test [2] is 98% (active) and 99% (active); in test [3], -3% (inactive) and -5% (inactive). The result in test [5], in test [6], in test [7] and in test [8] was inactive.
As for `Cc1ccc2[nH]cc(C3CCN(CC4CCC(NC(=O)/C=C/c5ccc(Cl)c(Cl)c5)CC4)CC3)c2c1` (configuration not stated), the growth inhibition is 46% (inactive) and 86% (active) in test [1]; 101% (active) and 94% (active) in test [4]. Also, the inhibition in test [2] was 29% (inactive) and 37% (inactive); in test [3], -10% (inactive) and 0% (inactive). In addition, the outcome in test [5], in test [6], in test [7] and in test [8] was inactive.
In the case of `CN(c1cc(NC(=O)c2cccs2)ccn1)C1CCN(Cc2cccc(F)c2)CC1`, the results for the growth inhibition in test [1] and in test [4] were 95% (active) and 94% (active), respectively. Further, the inhibition in test [2] was -1% (inactive); in test [3], 4% (inactive). In addition, the outcome in test [5], in test [6], in test [7] and in test [8] was inactive.

A word on the inhibition: it is the drop in the measured response relative to a control, in per cent.
